Reference: PubChem BioAssay (Tox21)
Values joined by “and” are separate entries in the source; they are usually repeats but may differ in a detail not shown here. Equal entries are not always repeated. Inconclusive results are not listed. Active and inactive are the calls of the source. Calls follow the shape of the dose curve; as a rule, active = well fitted inhibition curve with a large enough effect in the repeat runs; inconclusive = weak or mixed curves, or effect the other way; inactive = no such curve, though single readings can be large or run the other way.

Molecular target: Nuclear receptor ROR-gamma (Homo sapiens) (UniProt P51449)
Assay: qHTS assay to identify small molecule antagonists of the retinoid-related orphan receptor gamma (ROR-gamma) signaling pathway (AID 1159521; also: nearly all actives have a fitted effect of over 50% in size; as to activity change, negative = inhibition: top concentration of the series differs between compounds)
Conditions: Tet-on RORgamma CHO cells, RORE-luciferase, 16 h; series mostly up to 92.4 µM; activity change, negative = inhibition: at the top concentration
Text: U.S. Tox21 Program National Center for Advancing Translational Sciences [NCATS] NIH Chemical Genomics Center [NCGC] U.S. Environmental Protection Agency [EPA] National Institutes of Environmental Health Sciences [NIEHS] National Toxicology Program [NTP] U.S. Food and Drug Administration [FDA] Tox21 Assay Overview: Nuclear steroid hormone receptors are involved in many biological processes including inflammatory responses, cell proliferation, and apoptosis. Environmental factors or compounds disrupting these nuclear receptor pathways and gene expression may promote susceptibility to immunotoxicants and autoimmune diseases. One important group of these expression factors are the retinoid-related orphan receptors. To assess compounds that may interfere with the retinoid-related orphan receptor gamma (ROR-gamma) transcription factor, a cell-based luciferase assay was used. The CHO cell-based assay utilizes a TET-inducible ROR expression factor and ROR response element-LUC reporter gene. Reporter gene activity was induced using Doxycycline Hyclate and measured after 16 hr incubation. Tet-on ROR gamma CHO cells were used to screen against the Tox21 10K compound library for ROR gamma antagonists by quantification of decreased reporter gene activity in terms of decreased luminescence.
Tox21 Assay Protocol Summary: Tet-on ROR gamma CHO cells were dispensed at 1,000 cells in 4 uL of culture medium per well into white wall/solid bottom 1536-well plates using a Multidrop Combi (Thermo Scientific, Waltham, MA) dispenser. Following incubation at 37 C and 5% CO2 for 4 hr, 23 nL of compounds dissolved in DMSO, positive controls or DMSO only were transferred by a Pintool station (Kalypsys, San Diego, CA) and after 2 hr incubation at 37 C, one ul of 1 uM (final concentration) of Doxycycline Hyclate was added to all the wells by using a Flying Reagent Dispenser (FRD) (Aurora Discovery, San Diego, CA). After 16 hr incubation at 37 C and 5% CO2, 5 uL of ONE-Glo reagent (Promega Corporation, Madison, WI) was added to each assay plate using FRD. After 30 min incubation at room temperature, luminescence was quantified on a ViewLux plate reader (Perkin Elmer, Waltham, MA).
% is scaled to controls: 0 for no effect and ±100 for the full control effect; potency is read from the fitted curve at half-maximal effect.

Compound	Potency	activity change, negative = inhibition
CN1CSC(=S)N(C)C1	964 nM (active) and 2.16 µM (active)	
COc1ccc(C(c2ccc(OC)cc2)C(Cl)(Cl)Cl)cc1	48.3 µM (active)	
Cc1nnc2n1-c1sc(CCc3ccc(CC(C)C)cc3)cc1C(c1ccccc1Cl)=NC2C (stereo unspecified)	29.8 µM (active)	
CC(c1ccccc1)(c1ccc(O)cc1)c1ccc(O)cc1	48.6 µM (active)	
O=C(Nc1ccccc1-c1ccc(Cl)cc1)c1cccnc1Cl		-13.6% (inactive)
Cc1cc(C)c(C(=O)P(=O)(c2ccccc2)c2ccccc2)c(C)c1	61.1 µM (active)	
CCN(CC)C(=O)Cl		-9.38% (inactive)
O=C(c1ccccc1)C(Cl)Cl	27.3 µM (active)	
CO/C=C(/C(=O)OC)c1ccccc1Oc1cc(Oc2ccccc2C#N)ncn1	0.581 µM (active)	
Nc1ccc([N+](=O)[O-])cc1		20.3% (inactive)
COc1cc(OC)c(OC)cc1C=O		12.2% (inactive)
